Results as given in PubChem BioAssay (Tox21).
Several values for one entry are separate records, joined by “and”; a condition that tells them apart may be missing. Equal entries are not always repeated. Inconclusive results are not listed. Entries that show only a call come without a potency. Unmarked numbers belong to inactive results. Activity calls are given as the source filed them. The call rests on the fitted dose curve.

biological target: Thyrotropin receptor (Homo sapiens) (UniProt P16473); experiment: qHTS assay to identify small molecule antagonists of the thyroid stimulating hormone receptor (TSHR) signaling pathway (AID 1259385); details: TSHR-HEK293 cAMP HTRF, TSH-stimulated antagonist mode; series mostly up to 92.4 µM; activity change, negative = inhibition: at the top concentration; further: nearly all actives have a fitted effect of over 20% in size
Description: U.S. Tox21 Program National Center for Advancing Translational Sciences [NCATS] NIH Chemical Genomics Center [NCGC] U.S. Environmental Protection Agency [EPA] National Institutes of Environmental Health Sciences [NIEHS] National Toxicology Program [NTP] U.S. Food and Drug Administration [FDA] Tox21 Assay Overview: TSHR is the receptor for thyrotropin (thyroid stimulating hormone or TSH), a member of the glycoprotein hormone family. TSH is released by the anterior pituitary gland and is the main regulator of thyroid gland growth and development. Upon binding circulating thyrotropin, a G-protein signal cascade activates adenylyl cyclase and […] cAMP concentration is increased. cAMP is a key second messenger involved extensively in cellular signal transduction pathways associated with the majority of G-protein coupled receptors (GPCRs). The activation of these GPCRs by neurotransmitters, lipids, nucleotides, peptides and hormones results in the activation or the inhibition of plasma membrane-bound adenylate cyclase through heterotrimeric G-proteins. A cell-based TSHR assay can be used to screen chemical compounds that modulate TSHR either in agonist or antagonist mode.
Tox21 Assay Protocol Summary: TSHR-Hek293 cells were dispensed at 800 cells/4uL/well in 1536-well white plates using a Multidrop dispenser. After the assay plates were incubated at a 37C/5% CO2 incubator for 18 hrs, 23 nL of compounds dissolved in DMSO, positive controls or DMSO only was transferred to the assay plate by a pin tool, followed by 1 ul medium containing Ro20-1724. For the antagonist mode screening, 1 uL of TSH was added on the top of the cell/compound mixtures to achieve a final agonist concentration of 1.5 ng/mL. After 30 min of incubation at room temperature, 2.5 ul/well of cAMP-d2 and 2.5 ul/well of anti-cAMP-cryptate were added respectively into the assay plates using a Flying Reagent Dispenser. The plates were incubated at room temperature for 1 hr. The fluorescence intensity in the plates was measured using an Envision plate reader. Each test compound was measured at 15 concentrations and in triplicates.
Potency means the concentration at half of the fitted maximal effect.

Thyrotropin receptor (Homo sapiens), sequence (P16473 whole entry, looked up): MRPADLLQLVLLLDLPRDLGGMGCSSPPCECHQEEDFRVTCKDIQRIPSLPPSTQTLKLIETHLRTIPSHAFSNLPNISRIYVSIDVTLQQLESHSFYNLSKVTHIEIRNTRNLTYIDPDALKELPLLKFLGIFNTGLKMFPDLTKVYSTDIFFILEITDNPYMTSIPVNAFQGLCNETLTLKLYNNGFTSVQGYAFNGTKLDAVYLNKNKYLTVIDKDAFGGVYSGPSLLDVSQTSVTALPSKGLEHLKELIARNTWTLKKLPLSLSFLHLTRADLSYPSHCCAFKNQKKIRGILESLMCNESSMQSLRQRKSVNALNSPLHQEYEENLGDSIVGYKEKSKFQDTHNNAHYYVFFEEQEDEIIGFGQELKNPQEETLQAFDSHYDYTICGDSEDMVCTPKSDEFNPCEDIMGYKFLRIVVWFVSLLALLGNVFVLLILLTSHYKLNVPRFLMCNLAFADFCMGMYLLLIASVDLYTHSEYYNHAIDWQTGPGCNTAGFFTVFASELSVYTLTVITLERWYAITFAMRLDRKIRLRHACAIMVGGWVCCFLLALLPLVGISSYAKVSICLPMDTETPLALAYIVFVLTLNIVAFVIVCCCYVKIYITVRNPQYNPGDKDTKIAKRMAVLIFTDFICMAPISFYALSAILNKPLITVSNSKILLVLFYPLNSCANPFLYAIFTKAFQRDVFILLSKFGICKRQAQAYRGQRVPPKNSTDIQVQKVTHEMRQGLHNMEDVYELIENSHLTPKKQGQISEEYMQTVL

| Structure (SMILES) | Potency | activity change, negative = inhibition |
| --- | --- | --- |
| OCCO | inactive |  |
| CN(C)CCC=C1c2ccccc2CCc2ccccc21 | 68.6 µM (active) and 26.6 µM (active) |  |
| Nc1ncnc2nc[nH]c12 | inactive |  |
| CC(=O)C1(C)CC2=C(CCCC2(C)C)CC1C (stereo not given) | 43.3 µM (active) |  |
| OC1CCCCCCCCCCC1 | inactive |  |
| O=Cc1ccccc1O | inactive |  |
| OC(CCl)CCl | inactive |  |
| CCCCC(CC)COCC1CO1 (stereo not given) | inactive |  |
| COc1cc([C@@H]2c3cc4c(cc3[C@H](O)[C@H]3COC(=O)[C@H]23)OCO4)cc(OC)c1OC | inactive |  |
| CCCCOCCOCCOCCO | inactive |  |
| Cc1c(OCC(F)(F)F)ccnc1CS(=O)c1nc2ccccc2[nH]1 (stereo not given) | inactive |  |
| O=CCc1ccccc1 | inactive |  |
| S=C(NC1CCCCC1)NC1CCCCC1 | inactive |  |
| CC1=CCC(C(C)(C)O)CC1 (stereo not given) | inactive |  |
| CCCCC(CC)COC(=O)c1ccc(N(C)C)cc1 (stereo not given) | inactive |  |
| CC(=O)O[C@]1(C(C)=O)CC[C@H]2[C@@H]3C=C(Cl)C4=CC(=O)[C@@H]5C[C@@H]5[C@]4(C)[C@H]3CC[C@@]21C | inactive |  |
| Cc1ncc[nH]1 | inactive |  |
| Brc1cc(Oc2cc(Br)c(Br)c(Br)c2Br)c(Br)c(Br)c1Br | inactive |  |
| CCOC(=O)C(C#N)=C(c1ccccc1)c1ccccc1 | inactive |  |
| O=C(/C=C/C=C/c1ccc2c(c1)OCO2)N1CCCCC1 |  | 0.715% |

| Structure (SMILES) | Potency | activity change, negative = inhibition |
| --- | --- | --- |
| CNCCCC12CCC(c3ccccc31)c1ccccc12 |  | 7.52% [at 42.5 µM] |
| CC(C(=O)O)c1cccc(C(=O)c2ccccc2)c1 (stereo not given) | inactive |  |
| CC(=O)Oc1ccccc1C(=O)Nc1ncc([N+](=O)[O-])s1 | inactive |  |
| O=C(/C=C/c1ccccc1)OCc1ccccc1 | inactive |  |
| CCC(C)c1ccccc1O (stereo not given) | inactive |  |
| CN1C(C(=O)Nc2ccccn2)=C(O)c2ccccc2S1(=O)=O | inactive |  |
| COC(=O)c1ccccc1 | inactive |  |
| CN(C)c1nc(N(C)C)nc(N(C)C)n1 | inactive |  |
| CC(C)Oc1ccc2c(=O)c(-c3ccccc3)coc2c1 |  | -5.12% [at 42.5 µM] |
| CCCCNS(=O)(=O)c1ccccc1 | inactive |  |
| O=S(=O)(O)c1ccc(O)cc1 | inactive |  |
| Nc1ncn([C@@H]2O[C@H](CO)[C@@H](O)[C@H]2O)c(=O)n1 |  | 0.59% |
| C#C[C@]1(O)CC[C@H]2[C@@H]3CCC4=Cc5oncc5C[C@]4(C)[C@H]3CC[C@@]21C | inactive |  |
| COc1ccccc1/C=C/C=O |  | 6.93% |
| c1cc(N(CC2CO2)CC2CO2)ccc1OCC1CO1 (stereo not given) | inactive |  |
| c1ccc2c(c1)c1cccc3ccc4cccc2c4c31 | inactive |  |
| CC(C)OC=O | inactive |  |
| O=C(O)c1ccccc1Nc1cccc(C(F)(F)F)c1 | inactive |  |
| CCC(C)CO (stereo not given) |  | 5.39% |
| Nc1ccc(Cl)cc1Cl | inactive |  |
